In PubChem BioAssay AID602262 (National Center for Advancing Translational Sciences (NCATS), 2012):

experiment: qHTS Assay for Agonists of the Relaxin Receptor RXFP1: V1B SAR; settings: HEK293 V1B cells, cAMP TR-FRET, 30 min; series mostly up to 78.1 µM; activation: at the top concentration; active = well fitted curve in the direction sought with a large enough effect; inactive = no such curve, though single readings can be large or run the other way
Source text: The relaxin hormone is involved in the variety of biological functions in normal tissues and diseases. The role of relaxin is well-established in female reproduction and parturition, mammary gland and endometrial development, maintenance of myometrial quiescence during pregnancy. Relaxin signaling through its G protein-coupled receptor (GPCR) RXFP1 results in ECM remodeling through regulation of collagen deposition, cell invasiveness, proliferation and overall tissue homeostasis. […] Recombinant human relaxin (rhRlx) is currently being tested in clinical trials as a protective agent in congestive heart failure, in treating severe preeclampsia, and as an anti-fibrotic agent in systemic sclerosis. Upon relaxin binding RXFP1 activation leads to the activation of adenylate cyclase (AC) via Gs. cAMP will activate PKA, which phosphorylates many signaling proteins. Thus, detection of cAMP increase is an easy and reliable indication of relaxin receptor activation. To screen for agonists of the relaxin receptor, a HEK293T cell line stably transfected with RXFP1 was used. RXFP1 activation was assayed by changes in cAMP levels as detected with a time-resolved fluorescence energy transfer (TR-FRET) cAMP detection kit. This assay measures activation of a cell expressing V1B, another GPCR targeted by relaxin, to determine the selectivity of compounds for RXFP1. NIH Chemical Genomics Center [NCGC] NIH Molecular Libraries Probe Production Centers Network [MLPCN] MLPCN Grant: R03 MH085705-01A1 Assay Submitter (PI): Alexander Agoulnik
This is a cell-based assay for cAMP second messenger response to screen for agonists of the RXFP2 receptor. The assay was conducted in the presence of a PDE4 inhibitor (Ro 20174). The cells were lysed and the cAMP levels were measured with a TR-FRET cAMP kit. Presence of cAMP in the cell lysate disrupts binding between the cryptate-labeled anti-cAMP and d2-labeled cAMP pair, leading to a decrease in the TR-FRET signal. Data were normalized to the controls for basal activity (buffer only) and 100% activity (29 nM porcine relaxin). The EC50 values were determined from concentration-response data modeled with the standard Hill equation 1536-well assay protocol for the HEK293 V1B cAMP assay: (1) Add 3 ul HEK293 RXFP2 cell culture. 2000 cells/well in DMEM/F12, 10% FBS, 1x Pen/Strep (dispensed offline with MultiDrop Combi). (2) Incubate 16-24 hr at 37C, 5% CO2. (3) Add 1 ul 400uM Ro20174 in DPBS, 0.05% BSA, 0.005% Tween 20. (3) Add 23 nl compounds in DMSO solution. Final concentration was 0.5 - 58 uM. (4) Incubate 30 min at 37C, 5% CO2. (5) Add 1 ul cAMP-d2 in lysis buffer (HTRF cAMP HiRange kit, CisBio). (6) Add 1 ul anti-cAMP antibody-cryptate in lysis buffer (HTRF cAMP HiRange kit, CisBio). (7) Incubate 30 min at room temperature. (6) Detect the assay plate in a ViewLux plate reader (PerkinElmer) with Ex=320 nm, Em1=615 nm and Em2=665 nm. Keywords: relaxin, RXFP1, RXFP2, G-protein coupled receptor, cAMP, agonist, high throughput screening, MLSMR, MLSCN, NIH Roadmap, qHTS and NCGC

activation, inactive:
O=C(Nc1ccccc1C(=O)Nc1cccc(C(F)(F)F)c1)c1ccccc1 66.3%
O=C(Nc1cccc(C(F)(F)F)c1)c1ccccc1NC(=O)C1CCCCC1 1.32%
O=C(Nc1cccc(S(=O)(=O)C(F)(F)F)c1)c1ccccc1NC(=O)c1ccccc1OCC(F)(F)F 1.49%
O=C(Nc1cccc(-c2cccc(C(F)(F)F)c2)c1)c1ccccc1NC(=O)C1CCCCC1 2.41%
O=C(NCc1ccco1)c1ccccc1NC(=O)c1ccccc1NC(=O)C1CCCCC1 5.67%
CCOc1ccccc1C(=O)Nc1ccncc1C(=O)Nc1cccc(S(=O)(=O)C(F)(F)F)c1 4.28%
COc1ccccc1-c1ccccc1C(=O)Nc1cccc(C(F)(F)F)c1 3.5%
CCOc1ccccc1S(=O)(=O)Nc1ccccc1C(=O)Nc1cccc(S(=O)(=O)C(F)(F)F)c1 4.37%
O=C(NCc1cccc(C(F)(F)F)c1)c1ccccc1NC(=O)C1CCCCC1 -0.791%
CC(C)(C)c1cccc(NC(=O)c2ccccc2NC(=O)C2CCCCC2)c1 -3.36%
CCCCC(=O)Nc1ccccc1C(=O)Nc1cccc(C(F)(F)F)c1 -2.71%
CCOc1ccccc1C(=O)Nc1ccccc1C(=O)Nc1cccc(C(F)(F)F)c1 7.36%
CSc1cccc(NC(=O)c2ccccc2NC(=O)C2CCCCC2)c1 3.22%
O=C(Nc1ccc(C(F)(F)F)cc1)c1ccccc1NC(=O)C1CCCCC1 2.37%
CCOc1ccccc1C(=O)Nc1cccnc1C(=O)Nc1cccc(S(=O)(=O)C(F)(F)F)c1 -5.24%
O=C(Nc1cccc(-c2ccccc2)c1)c1ccccc1NC(=O)C1CCCCC1 -3.61%
O=C(Nc1cccc(S(=O)(=O)C(F)(F)F)c1)c1ccccc1NC(=O)C1CCCCC1 -2.51%
O=C(Nc1cccc([N+](=O)[O-])c1)c1ccccc1NC(=O)C1CCCCC1 1.46%
CCSc1ccccc1C(=O)Nc1ccccc1C(=O)Nc1cccc(S(=O)(=O)C(F)(F)F)c1 -1.43%
CC(C)Oc1ccccc1C(=O)Nc1ccccc1C(=O)Nc1cccc(C(F)(F)F)c1 -5.45%
CCCOc1ccccc1C(=O)Nc1ccccc1C(=O)Nc1cccc(S(=O)(=O)C(F)(F)F)c1 0.371%
COc1cccc(C(=O)Nc2ccccc2C(=O)Nc2cccc(C(F)(F)F)c2)c1 1.57%
Cc1ccc(NC(=O)c2ccccc2NC(=O)C2CCCCC2)cc1 0.657%
COc1ccccc1Nc1ccccc1C(=O)Nc1cccc(C(F)(F)F)c1 -2.38%
COc1ccccc1C(=O)Nc1ccc(C(=O)Nc2cccc(C(F)(F)F)c2)cc1 -3.39%
CCC(CC)C(=O)Nc1ccccc1C(=O)Nc1cccc(C(F)(F)F)c1 1.55%
